Laboratory results from PubChem BioAssay (NCATS).
Results filed as inconclusive are left out. A number with no mark means an inactive call. Calls of active or inactive are those of the source. Calls come from the whole dose curve; as a rule, active = well fitted cell-killing curve with a large enough effect; inconclusive = small, poorly fitted or top-dose-only effect, or effect the other way; inactive = flat fitted curve, though single readings scatter. Where a SMILES comes first, the peptide text is derived from it. Bridges are numbered along the chain shown (N, C = ends). [ ]: non-standard residue; d: D form. hArg = N=C(N)NCCCC[C@H](N)C(=O)O; Mpa = O=C(O)CCS
% is set by controls: 0 for no effect and ±100 for the full control effect.

These compounds were tested on CAOV3 (assay: Primary qHTS to identify gynecologic anti-cancer compounds using libraries of approved drugs and bioactive compounds (AID 1345084; note: nearly all actives have a fitted effect of over 55% in size)). Settings: Gynecologic cancer cell panel viability, ATPlite luminescence, 48 h; series mostly up to 57.5 µM.
Source text: National Center for Advancing Translational Sciences [NCATS] Assay Overview: Chemotherapeutic drug responses vary from cancer to cancer and from patient to patient. These variations could be caused by a number of factors including patient genomic background, tumor mutations, tumor heterogeneity, and aspects of drug treatment. Chemotherapeutic drug resistance is also a common issue and can lead to ineffective treatment and patient death. Here we have profiled the cell killing effects of thousands of compounds to characterize the responses in three gynecological cancers, identify cancer-selective compounds, and understand the diversity of responses to these compounds from pan-cancer suppressors to single cell line selective compounds. In this assay, we screened a 7,914 compound drug library that included approved drug and bioactive compounds in six ovarian, three cervical, and […] placental cancer cell lines using the ATPlite assay for cell viability. […] The cervical cancer cell lines included HeLa, Ca Ski, and C-33 A. The placental cancer cell lines included JEG-3. HEK 293T cells were used as the control cell line to determine the selectivity index. ATPlite is a luminescence based assay reliant on the conversion of a luciferase substrate to light in the presence of ATP. As a cytotoxic compound will suppress growth and decrease the number of cells, the concentration of ATP will decrease, and less light signal will be detected in the well.
Assay Protocol Summary: 1,000 cells in 4 uL of media were dispensed into white, solid bottom 1536-well plates using a Multidrop Combi (Thermo Scientific). The Assay plates were incubated for 16 hours at 37 C with 5% CO2 in assay plates, followed by the addition of 23 nL of DMSO or drug dissolved in DMSO. Each compound was assayed in five concentrations (0.092, 0.46, 2.3, 11.5, and 57.5 uM), using the automated Wako 1536 Pin Tool workstation and incubated at 37 C with 5% CO2 48 hours. 4 uL of ATPlite, the ATP monitoring reagent, was then added to the each well of the assay plates using the Multidrop Combi reagent dispenser followed by incubation for 15 minutes at room temperature. The resulting luminescence was measured using the ViewLux plate reader.
c1ccc2[nH]ccc2c1 was tested, and the outcome was “inactive”. In the case of O=C(O)[C@@H]1[C@H]2C[C@H]3c4[nH]c5ccccc5c4CCN3C[C@@H]2CC[C@@H]1O, the outcome is reported as “inactive”. In the case of CN1C[C@@H]2C[C@H]1CN2c1cc2c(cc1F)c(=O)c(C(=O)O)cn2C1CC1, the outcome is reported as “inactive”. With CC1(C)S[C@@H]2[C@H](N=CN3CCCCCC3)C(=O)N2[C@H]1C(=O)O the outcome was “inactive”. With NC(N)=NCCN1CCCCCCC1 the activity change, negative = cytotoxicity was -2.11% [at 0.462 µM]. In the case of CCCCCCCCCCCCCCCCC(C(=O)O)C(O)(CC(=O)O)C(=O)O (stereo not given), the outcome is reported as “inactive”. For NS(=O)(=O)c1cc(C2(O)NC(=O)c3ccccc32)ccc1Cl (stereo not given), the outcome was “inactive”. In the case of C/C(=C(\CCO)SS/C(CCO)=C(\C)N(C=O)Cc1cnc(C)nc1N)N(C=O)Cc1cnc(C)nc1N, the outcome is reported as “inactive”. For O=C(O)/C=C/c1ccc(Cn2ccnc2)cc1, the outcome was “inactive”. With O=C(/C=C/c1ccc(O)c(O)c1)O[C@@H]1C[C@@](OC(=O)/C=C/c2ccc(O)c(O)c2)(C(=O)O)C[C@@H](O)[C@@H]1O the outcome was “inactive”. For Cc1c(C(=O)NCCO)[n+](=O)c2ccccc2n1[O-], the outcome was “inactive”. In the case of NC(N)=NS(=O)(=O)c1ccc(N)cc1, the outcome is reported as “inactive”. For COc1ccccc1Oc1c(NS(=O)(=O)c2ccc(C(C)(C)C)cc2)nc(-c2ncccn2)nc1OCCO, the outcome was “inactive”. With NC(=O)[C@@H]1CSSCCC(=O)N[C@@H](CCCCN=C(N)N)C(=O)NCC(=O)N[C@@H](CC(=O)O)C(=O)N[C@@H](Cc2c[nH]c3ccccc23)C(=O)N2CCC[C@H]2C(=O)N1 ([Mpa][hArg]GDWPC-NH2; disulfide 1-7) the outcome was “inactive”. With O=C(O)c1ccc(OCCCOc2ccc(C(=O)O)cc2)cc1 the outcome was “inactive”. For NC(=O)CCCCC1CCSS1 (stereo not given), the outcome was “inactive”. For NS(=O)(=O)c1cc2c(cc1C(F)(F)F)NCNS2(=O)=O, the outcome was “inactive”. In the case of CN1CCCN=C1COC(=O)C(O)(c1ccccc1)C1CCCCC1 (stereo not given), the outcome is reported as “inactive”. For CCN(CC)CCOC(=O)C(c1ccccc1)c1ccccc1, the outcome was “inactive”. NC(=O)CC[C@@H](N)C(=O)O was tested, and the outcome was “inactive”. For O=C(c1ccccc1)C(O)c1ccccc1 (stereo not given), the outcome was “inactive”. In the case of CC(=O)NS(=O)(=O)c1ccc(N)cc1, the outcome is reported as “inactive”. In the case of C=CCOc1ccccc1OCC(O)CNC(C)C (stereo not given), the outcome is reported as “inactive”. Work on N[C@@H](Cc1ccc(O)cc1)C(=O)O yielded an activity change, negative = cytotoxicity of -13.2% [at 11.6 µM]. CC1(C)S[C@@H]2[C@H](NC(=O)C(C(=O)O)c3ccccc3)C(=O)N2[C@H]1C(=O)O (stereo not given in full) was tested, and the outcome was “inactive”. With CC(C)(C)NCC(O)COc1cccc2c1CCC(=O)N2 (stereo not given) the outcome was “inactive”. With C1CCN2C[C@@H]3C[C@@H](CN4CCCC[C@@H]34)[C@H]2C1 the outcome was “inactive”. With CC(=O)N[C@@H](CC(C)C)C(=O)O the outcome was “inactive”. With C[C@@H]1O[C@@H](OC[C@H]2O[C@@H](Oc3c(-c4ccc(O)c(O)c4)oc4cc(O)cc(O)c4c3=O)[C@H](O)[C@@H](O)[C@@H]2O)[C@H](O)[C@H](O)[C@H]1O the outcome was “inactive”. O=C1c2cccc(O)c2C(=O)c2c(O)cccc21 was tested, and the outcome was “inactive”. Cc1c(NC(C)C)c(=O)n(-c2ccccc2)n1C was tested, and the outcome was “inactive”. COC(=O)c1ccccc1C(=O)c1ccc(OCCN2CCCCC2)cc1 was tested, and the outcome was “inactive”. With CCc1nnc(NS(=O)(=O)c2ccc(N)cc2)s1 the outcome was “inactive”. For CO[C@@]1(NC(=O)C(C(=O)O)c2ccc(O)cc2)C(=O)N2C(C(=O)O)=C(CSc3nnnn3C)CO[C@@H]21 (stereo not given in full), the outcome was “inactive”. Nc1ccc(C(=O)Oc2ccccc2)c(O)c1 was tested, and the outcome was “inactive”. In the case of CCOc1ccc(C(=O)OCCN(CC)CC)cc1, the outcome is reported as “inactive”. NC(=O)NS(=O)(=O)c1ccc(N)cc1 was tested, and the outcome was “inactive”. For COc1ccc(C(=O)N2CCN(CC(=O)N3CCOCC3)CC2)cc1, the outcome was “inactive”. For CNCc1ccccc1, the outcome was “inactive”. OC[C@@H](O)[C@@H](O)[C@H](O)[C@H](O)CO was tested, and the outcome was “inactive”.
